{
  "source": "the supplement of paper PMC10077471",
  "note": "Over roughly 1,900 compounds, “excess over highest single agent (ExcessHSA) synergy score, 6x6 matrix” has its median near -83; the lowest 2% begin near -370. The sample holds the lowest values, similar compounds and a random draw of the others, so the mix is not that of the screen.",
  "data": [
    {"system": "NCI-H446", "assay": "excess over highest single agent (ExcessHSA) synergy score, 6x6 matrix; higher = less synergy (more negative = stronger synergy)", "conditions": "72 h; CellTiter-Glo viability", "values": [
      {"smiles": "CCOC(=O)C1=C(O)C(=O)N(Cc2ccccc2)C1", "note": "+ Cc1sc2c(c1C)C(c1ccc(Cl)cc1)=N[C@@H](CC(=O)OC(C)(C)C)c1nnc(C)n1-2 [NCGC00250412-19]", "excess over highest single agent": -90.7},
      {"smiles": "Cc1ccccn1.N.[Cl-].[Cl-].[Pt+2]", "note": "+ Cc1sc2c(c1C)C(c1ccc(Cl)cc1)=N[C@@H](CC(=O)OC(C)(C)C)c1nnc(C)n1-2 [NCGC00250412-19]", "excess over highest single agent": 123},
      {"smiles": "CC[C@@H]1/C=C(\\C)C[C@H](C)C[C@H](OC)[C@H]2O[C@@](O)(C(=O)C(=O)N3CCCC[C@H]3C(=O)O[C@H](/C(C)=C/[C@@H]3CC[C@H](Cl)[C@H](OC)C3)[C@H](C)[C@@H](O)CC1=O)[C@H](C)C[C@@H]2OC", "note": "+ Cc1sc2c(c1C)C(c1ccc(Cl)cc1)=N[C@@H](CC(=O)OC(C)(C)C)c1nnc(C)n1-2 [NCGC00250412-19]", "excess over highest single agent": -132},
      {"smiles": "CNC(=O)c1ccc(-c2cnc3ncc(Cc4ccc5ncccc5c4)n3n2)cc1F", "note": "+ Cc1sc2c(c1C)C(c1ccc(Cl)cc1)=N[C@@H](CC(=O)OC(C)(C)C)c1nnc(C)n1-2 [NCGC00250412-19]", "excess over highest single agent": 48.7},
      {"smiles": "Cc1ccccc1-n1c(Cn2nc(-c3cccc(O)c3)c3c(N)ncnc32)nc2cccc(C)c2c1=O", "note": "+ Cc1sc2c(c1C)C(c1ccc(Cl)cc1)=N[C@@H](CC(=O)OC(C)(C)C)c1nnc(C)n1-2 [NCGC00250412-19]", "excess over highest single agent": -224},
      {"smiles": "CO[C@H]1C[C@@H]2CC[C@@H](C)[C@@](O)(O2)C(=O)C(=O)N2CCCC[C@H]2C(=O)O[C@H]([C@H](C)C[C@@H]2CC[C@@H](O)[C@H](OC)C2)CC(=O)[C@H](C)/C=C(\\C)[C@@H](O)[C@@H](OC)C(=O)[C@H](C)C[C@H](C)/C=C/C=C/C=C/1C", "note": "+ Cc1sc2c(c1C)C(c1ccc(Cl)cc1)=N[C@@H](CC(=O)OC(C)(C)C)c1nnc(C)n1-2 [NCGC00250412-19]", "excess over highest single agent": -737},
      {"smiles": "O=C(O)c1nc(=O)[nH]c(=O)[nH]1", "note": "+ Cc1sc2c(c1C)C(c1ccc(Cl)cc1)=N[C@@H](CC(=O)OC(C)(C)C)c1nnc(C)n1-2 [NCGC00250412-19]", "excess over highest single agent": -48.1},
      {"smiles": "N#Cc1c(N(CC(=O)O)CC(=O)O)sc(C(=O)O)c1CC(=O)O", "note": "+ Cc1sc2c(c1C)C(c1ccc(Cl)cc1)=N[C@@H](CC(=O)OC(C)(C)C)c1nnc(C)n1-2 [NCGC00250412-19]", "excess over highest single agent": -47.5},
      {"smiles": "C=CCON=C(C[C@H]1O[C@@H]2O[C@]3(C)CC[C@@H]4[C@H](C)CC[C@@H]([C@H]1C)[C@@]24OO3)[C@H]1O[C@@H]2O[C@]3(C)CC[C@H]4[C@H](C)CC[C@@H]([C@@H]1C)[C@@]24OO3", "note": "+ Cc1sc2c(c1C)C(c1ccc(Cl)cc1)=N[C@@H](CC(=O)OC(C)(C)C)c1nnc(C)n1-2 [NCGC00250412-19]", "excess over highest single agent": -427},
      {"smiles": "C[C@@H]1[C@@H](C(=O)C[C@H]2O[C@@H]3O[C@]4(C)CC[C@@H]5[C@H](C)CC[C@@H]([C@H]2C)[C@@]35OO4)O[C@@H]2O[C@]3(C)CC[C@H]4[C@H](C)CC[C@@H]1[C@@]24OO3", "note": "+ Cc1sc2c(c1C)C(c1ccc(Cl)cc1)=N[C@@H](CC(=O)OC(C)(C)C)c1nnc(C)n1-2 [NCGC00250412-19]", "excess over highest single agent": -355},
      {"smiles": "Cc1cnc(CNC(=O)c2c(=O)c3ccc(N4CCCN(C)CC4)nc3n3c2sc2ccccc23)cn1", "note": "+ Cc1sc2c(c1C)C(c1ccc(Cl)cc1)=N[C@@H](CC(=O)OC(C)(C)C)c1nnc(C)n1-2 [NCGC00250412-19]", "excess over highest single agent": -259},
      {"smiles": "Nc1ccc(C(=O)Nc2cccc(-c3nc(N4CCOCC4)c4oc5ncccc5c4n3)c2)cn1", "note": "+ Cc1sc2c(c1C)C(c1ccc(Cl)cc1)=N[C@@H](CC(=O)OC(C)(C)C)c1nnc(C)n1-2 [NCGC00250412-19]", "excess over highest single agent": 98.4},
      {"smiles": "O=C(O)C(=O)Nc1cccc(-c2nnn[nH]2)c1", "note": "+ Cc1sc2c(c1C)C(c1ccc(Cl)cc1)=N[C@@H](CC(=O)OC(C)(C)C)c1nnc(C)n1-2 [NCGC00250412-19]", "excess over highest single agent": 42.8},
      {"smiles": "O=C(O)[C@]1(Cc2cccc(Nc3nccs3)n2)CC[C@@H](Oc2cccc(Cl)c2F)CC1", "note": "+ Cc1sc2c(c1C)C(c1ccc(Cl)cc1)=N[C@@H](CC(=O)OC(C)(C)C)c1nnc(C)n1-2 [NCGC00250412-19]", "excess over highest single agent": -273},
      {"smiles": "CN1c2cc(O)c(N=NC(N)=O)cc2CC1S(=O)(=O)O", "note": "(stereo not drawn) + Cc1sc2c(c1C)C(c1ccc(Cl)cc1)=N[C@@H](CC(=O)OC(C)(C)C)c1nnc(C)n1-2 [NCGC00250412-19]", "excess over highest single agent": -280},
      {"smiles": "Oc1cccc(-c2nc(N3CCOCC3)c3oc4ncccc4c3n2)c1", "note": "+ Cc1sc2c(c1C)C(c1ccc(Cl)cc1)=N[C@@H](CC(=O)OC(C)(C)C)c1nnc(C)n1-2 [NCGC00250412-19]", "excess over highest single agent": -410},
      {"smiles": "C#CCN(C)CC1=Cc2ccccc2Oc2ccccc21", "note": "+ Cc1sc2c(c1C)C(c1ccc(Cl)cc1)=N[C@@H](CC(=O)OC(C)(C)C)c1nnc(C)n1-2 [NCGC00250412-19]", "excess over highest single agent": -204},
      {"smiles": "C[C@H]1[C@@H](O)O[C@@H]2O[C@@]3(C)CC[C@H]4[C@H](C)CC[C@@H]1[C@@]24OO3", "note": "+ Cc1sc2c(c1C)C(c1ccc(Cl)cc1)=N[C@@H](CC(=O)OC(C)(C)C)c1nnc(C)n1-2 [NCGC00250412-19]", "excess over highest single agent": -199},
      {"smiles": "CNC(=O)N1N=C(c2ccc(N)cc2)c2cc3c(cc2CC1C)OCO3", "note": "(stereo not drawn) + Cc1sc2c(c1C)C(c1ccc(Cl)cc1)=N[C@@H](CC(=O)OC(C)(C)C)c1nnc(C)n1-2 [NCGC00250412-19]", "excess over highest single agent": -19.1},
      {"smiles": "C=CC[C@@H]1/C=C(\\C)C[C@H](C)C[C@H](OC)[C@H]2O[C@@](O)(C(=O)C(=O)N3CCCC[C@H]3C(=O)O[C@H](/C(C)=C/[C@@H]3CC[C@@H](O)[C@H](OC)C3)[C@H](C)[C@@H](O)CC1=O)[C@H](C)C[C@@H]2OC", "note": "+ Cc1sc2c(c1C)C(c1ccc(Cl)cc1)=N[C@@H](CC(=O)OC(C)(C)C)c1nnc(C)n1-2 [NCGC00250412-19]", "excess over highest single agent": -143},
      {"smiles": "CCS(=O)(=O)c1cccc(-c2cc(C(=O)NC3CCN(C)CC3)c(C)c3[nH]c4ncc(C)cc4c23)c1", "note": "+ Cc1sc2c(c1C)C(c1ccc(Cl)cc1)=N[C@@H](CC(=O)OC(C)(C)C)c1nnc(C)n1-2 [NCGC00250412-19]", "excess over highest single agent": -197},
      {"smiles": "CO[C@H]1C[C@@H]2CC[C@@H](C)[C@@](O)(O2)C(=O)C(=O)N2CCCC[C@H]2C(=O)O[C@H]([C@H](C)C[C@@H]2CC[C@@H](OC(=O)C(C)(CO)CO)[C@H](OC)C2)CC(=O)[C@H](C)/C=C(\\C)[C@@H](O)[C@@H](OC)C(=O)[C@H](C)C[C@H](C)/C=C/C=C/C=C/1C", "note": "+ Cc1sc2c(c1C)C(c1ccc(Cl)cc1)=N[C@@H](CC(=O)OC(C)(C)C)c1nnc(C)n1-2 [NCGC00250412-19]", "excess over highest single agent": -419},
      {"smiles": "c1cncc(CN2CCC(n3ncc4c(N5CCOCC5)nc(-c5ccc6[nH]ccc6c5)nc43)CC2)c1", "note": "+ Cc1sc2c(c1C)C(c1ccc(Cl)cc1)=N[C@@H](CC(=O)OC(C)(C)C)c1nnc(C)n1-2 [NCGC00250412-19]", "excess over highest single agent": -140},
      {"smiles": "Cc1cn2cc(C(=O)N(C)CCO)cc(N[C@@H]3CCOc4cccc(C)c43)c2n1", "note": "+ Cc1sc2c(c1C)C(c1ccc(Cl)cc1)=N[C@@H](CC(=O)OC(C)(C)C)c1nnc(C)n1-2 [NCGC00250412-19]", "excess over highest single agent": 64.1},
      {"smiles": "Cn1cnc(=N)c2[nH]cnc21", "note": "+ Cc1sc2c(c1C)C(c1ccc(Cl)cc1)=N[C@@H](CC(=O)OC(C)(C)C)c1nnc(C)n1-2 [NCGC00250412-19]", "excess over highest single agent": -164},
      {"smiles": "OC[C@H]1OC(O)C[C@@H](O)[C@@H]1O", "note": "(stereo partly drawn) + Cc1sc2c(c1C)C(c1ccc(Cl)cc1)=N[C@@H](CC(=O)OC(C)(C)C)c1nnc(C)n1-2 [NCGC00250412-19]", "excess over highest single agent": -201},
      {"smiles": "Cc1ccc(C(=O)Nc2cccc(C(F)(F)F)c2)cc1-c1ccc2nc(NCCN3CCOCC3)ncc2c1", "note": "+ Cc1sc2c(c1C)C(c1ccc(Cl)cc1)=N[C@@H](CC(=O)OC(C)(C)C)c1nnc(C)n1-2 [NCGC00250412-19]", "excess over highest single agent": -140},
      {"smiles": "CCn1c(-c2nonc2N)nc2cncc(CNC3CCNCC3)c21", "note": "+ Cc1sc2c(c1C)C(c1ccc(Cl)cc1)=N[C@@H](CC(=O)OC(C)(C)C)c1nnc(C)n1-2 [NCGC00250412-19]", "excess over highest single agent": 51.1},
      {"smiles": "COc1ncc(-c2ccc3nccc(-c4ccnnc4)c3c2)cc1NS(=O)(=O)c1ccc(F)cc1F", "note": "+ Cc1sc2c(c1C)C(c1ccc(Cl)cc1)=N[C@@H](CC(=O)OC(C)(C)C)c1nnc(C)n1-2 [NCGC00250412-19]", "excess over highest single agent": -259},
      {"smiles": "CO[C@H]1C[C@@H]2CC[C@@H](C)[C@@](O)(O2)C(=O)C(=O)N2CCCC[C@H]2C(=O)O[C@H]([C@H](C)C[C@@H]2CC[C@@H](OCCO)[C@H](OC)C2)CC(=O)[C@H](C)/C=C(\\C)[C@@H](O)[C@@H](OC)C(=O)[C@H](C)C[C@H](C)/C=C/C=C/C=C/1C", "note": "+ Cc1sc2c(c1C)C(c1ccc(Cl)cc1)=N[C@@H](CC(=O)OC(C)(C)C)c1nnc(C)n1-2 [NCGC00250412-19]", "excess over highest single agent": -598},
      {"smiles": "Nc1ncnc2c1c(-c1cccc(OCc3ccccc3)c1)cn2C1CC(CN2CCC2)C1", "note": "(stereo not drawn) + Cc1sc2c(c1C)C(c1ccc(Cl)cc1)=N[C@@H](CC(=O)OC(C)(C)C)c1nnc(C)n1-2 [NCGC00250412-19]", "excess over highest single agent": -56.6},
      {"smiles": "O=C(CCCCCCC(=O)Nc1cccnc1)NO", "note": "+ Cc1sc2c(c1C)C(c1ccc(Cl)cc1)=N[C@@H](CC(=O)OC(C)(C)C)c1nnc(C)n1-2 [NCGC00250412-19]", "excess over highest single agent": -276},
      {"smiles": "CO[C@H]1C[C@@H]2CC[C@@H](C)[C@@](O)(O2)C(=O)C(=O)N2CCCC[C@H]2C(=O)O[C@H]([C@H](C)C[C@@H]2CC[C@@H](OP(C)(C)=O)[C@H](OC)C2)CC(=O)[C@H](C)/C=C(\\C)[C@@H](O)[C@@H](OC)C(=O)[C@H](C)C[C@H](C)/C=C/C=C/C=C/1C", "note": "+ Cc1sc2c(c1C)C(c1ccc(Cl)cc1)=N[C@@H](CC(=O)OC(C)(C)C)c1nnc(C)n1-2 [NCGC00250412-19]", "excess over highest single agent": -543}
    ]}
  ]
}
